Here are results for one sequence from PMC7862700, “An all-to-all approach to the identification of sequence-specific readers for epigenetic DNA modifications on cytosine”.

Common to all, as to experiment: DAPPL (digital affinity profiling via proximity ligation, sequencing); 10 mM Tris-HCl pH 7.5, 50 mM NaCl, 1 mM DTT, 4% glycerol, room temperature, 30 min; GST-TFs on glutathione beads, 16-mer random dsDNA library, 0.1% formaldehyde crosslink after washing; high values mean tight binding
The target of one experiment is T1, FEV (Homo sapiens, UniProt Q99581 1-238).
T1 sequence: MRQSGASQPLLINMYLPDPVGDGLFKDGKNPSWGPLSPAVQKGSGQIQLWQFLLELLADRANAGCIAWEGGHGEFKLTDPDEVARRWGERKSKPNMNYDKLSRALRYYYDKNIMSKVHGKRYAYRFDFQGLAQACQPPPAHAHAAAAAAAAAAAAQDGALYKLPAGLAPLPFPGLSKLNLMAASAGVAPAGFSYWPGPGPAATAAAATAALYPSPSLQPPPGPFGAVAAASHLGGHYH
Particulars: protein: recombinant; tags: N-terminal GST; dsDNA, one strand shown. Put shortly: (§1)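 Binding signal is given per hexamer as its read frequency for a factor divided by its frequency in the tag-only sample. GST-fused human transcription factors were expressed in yeast, captured on glutathione beads, barcoded with DNA and pooled with that sample, then incubated with 200 nmole of a 16-mer random double-stranded DNA library in Tris/NaCl/DTT/glycerol buffer for 30 min at room temperature. The pools were then washed, crosslinked, proximity-ligated, amplified by PCR and sequenced on an Illumina NextSeq500.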

The target of the next experiment is ETV5 (Homo sapiens, UniProt P41161 1-510). The conditions noted are these: protein: recombinant; tags: N-terminal GST; dsDNA, one strand shown. In outline:
as §1

A further experiment has as its target HSF1 (Homo sapiens, UniProt Q00613 1-529). The conditions noted are these: protein: recombinant; tags: N-terminal GST; chain copies: 3; dsDNA, one strand shown. In outline:
as §1

The target of a further experiment is T2, SPIC (Homo sapiens, UniProt Q8N5J4 1-248).
T2 sequence: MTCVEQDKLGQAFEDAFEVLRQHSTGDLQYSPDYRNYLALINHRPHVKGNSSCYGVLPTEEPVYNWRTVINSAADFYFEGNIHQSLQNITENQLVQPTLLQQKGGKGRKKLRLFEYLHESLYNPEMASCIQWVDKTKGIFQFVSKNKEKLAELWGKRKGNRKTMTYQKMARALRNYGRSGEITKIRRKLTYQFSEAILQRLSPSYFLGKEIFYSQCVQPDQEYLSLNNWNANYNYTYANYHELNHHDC
Particulars: protein: recombinant; tags: N-terminal GST; dsDNA, one strand shown. Put shortly:
as §1

The next experiment addresses ELF4 (Homo sapiens, UniProt Q99607 1-663). The conditions noted are these: protein: recombinant; tags: N-terminal GST; dsDNA, one strand shown. In outline:
as §1

For a further experiment, the target named is T3, ELK4 (Homo sapiens, UniProt P28324-2 1-405).
T3 sequence: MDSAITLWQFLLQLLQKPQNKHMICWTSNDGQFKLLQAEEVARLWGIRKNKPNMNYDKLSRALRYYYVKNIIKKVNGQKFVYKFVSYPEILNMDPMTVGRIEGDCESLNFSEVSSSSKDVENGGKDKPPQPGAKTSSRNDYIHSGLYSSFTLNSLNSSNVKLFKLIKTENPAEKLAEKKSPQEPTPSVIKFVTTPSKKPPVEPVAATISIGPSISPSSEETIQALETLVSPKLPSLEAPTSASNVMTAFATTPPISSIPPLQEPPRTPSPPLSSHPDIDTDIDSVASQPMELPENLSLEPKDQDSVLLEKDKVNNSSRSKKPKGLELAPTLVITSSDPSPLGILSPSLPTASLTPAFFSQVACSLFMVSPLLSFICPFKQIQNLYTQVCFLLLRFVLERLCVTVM
The conditions noted are these: protein: recombinant; tags: N-terminal GST; dsDNA, one strand shown. In outline:
as §1

Another experiment deals with T4, ETV2 (Homo sapiens, UniProt O00321 1-342).
T4 sequence: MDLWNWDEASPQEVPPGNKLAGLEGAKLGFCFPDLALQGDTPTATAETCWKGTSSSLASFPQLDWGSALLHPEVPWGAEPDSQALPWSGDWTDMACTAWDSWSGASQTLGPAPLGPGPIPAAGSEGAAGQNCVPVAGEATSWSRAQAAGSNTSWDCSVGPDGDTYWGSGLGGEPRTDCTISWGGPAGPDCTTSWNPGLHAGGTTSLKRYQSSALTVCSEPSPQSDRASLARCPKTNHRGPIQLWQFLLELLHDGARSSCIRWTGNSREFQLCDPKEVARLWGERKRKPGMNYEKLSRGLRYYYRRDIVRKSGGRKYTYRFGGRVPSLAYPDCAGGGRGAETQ
The conditions noted are these: protein: recombinant; tags: N-terminal GST; dsDNA, one strand shown. Put shortly:
as §1

The next experiment deals with T5, ELF3 (Homo sapiens, UniProt P78545 1-371).
T5 sequence: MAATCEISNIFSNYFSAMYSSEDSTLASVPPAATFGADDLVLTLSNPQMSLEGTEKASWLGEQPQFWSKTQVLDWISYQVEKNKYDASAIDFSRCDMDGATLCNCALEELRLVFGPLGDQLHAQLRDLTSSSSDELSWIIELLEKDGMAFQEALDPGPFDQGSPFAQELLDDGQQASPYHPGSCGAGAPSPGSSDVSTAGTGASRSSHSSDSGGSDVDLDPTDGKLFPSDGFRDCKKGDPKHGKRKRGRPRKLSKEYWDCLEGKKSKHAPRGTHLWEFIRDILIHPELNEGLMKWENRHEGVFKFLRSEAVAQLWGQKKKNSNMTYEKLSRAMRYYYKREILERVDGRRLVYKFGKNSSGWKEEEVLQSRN
Particulars: protein: recombinant; tags: N-terminal GST; dsDNA, one strand shown. Put shortly:
as §1

The target of another experiment is CRX (Homo sapiens, UniProt O43186 1-299). Particulars: protein: recombinant; tags: N-terminal GST; dsDNA, one strand shown. Put shortly:
as §1

Another experiment addresses ETV1 (Homo sapiens, UniProt P50549 1-477). The conditions noted are these: protein: recombinant; tags: N-terminal GST; dsDNA, one strand shown. Put shortly:
as §1

The target in the next experiment is T6, ERF (Homo sapiens, UniProt P50548 1-548).
T6 sequence: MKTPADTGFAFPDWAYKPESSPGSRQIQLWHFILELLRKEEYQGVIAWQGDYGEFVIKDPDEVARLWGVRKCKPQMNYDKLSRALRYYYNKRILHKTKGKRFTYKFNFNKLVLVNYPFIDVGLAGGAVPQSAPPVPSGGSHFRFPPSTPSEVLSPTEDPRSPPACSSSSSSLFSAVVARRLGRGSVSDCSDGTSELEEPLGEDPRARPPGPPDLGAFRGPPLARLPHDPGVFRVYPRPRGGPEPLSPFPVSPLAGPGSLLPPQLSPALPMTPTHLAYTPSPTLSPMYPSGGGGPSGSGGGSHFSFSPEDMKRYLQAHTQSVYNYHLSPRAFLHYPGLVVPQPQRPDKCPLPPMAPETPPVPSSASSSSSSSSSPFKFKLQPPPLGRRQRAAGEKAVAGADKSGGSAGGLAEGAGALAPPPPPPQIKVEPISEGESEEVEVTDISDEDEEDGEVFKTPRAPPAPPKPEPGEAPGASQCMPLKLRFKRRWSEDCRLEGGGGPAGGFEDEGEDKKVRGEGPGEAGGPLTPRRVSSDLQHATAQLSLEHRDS
The conditions noted are these: protein: recombinant; tags: N-terminal GST; dsDNA, one strand shown. In outline: as §1

Another experiment concerns the target T7, ETV3L (Homo sapiens, UniProt Q6ZN32 1-361).
T7 sequence: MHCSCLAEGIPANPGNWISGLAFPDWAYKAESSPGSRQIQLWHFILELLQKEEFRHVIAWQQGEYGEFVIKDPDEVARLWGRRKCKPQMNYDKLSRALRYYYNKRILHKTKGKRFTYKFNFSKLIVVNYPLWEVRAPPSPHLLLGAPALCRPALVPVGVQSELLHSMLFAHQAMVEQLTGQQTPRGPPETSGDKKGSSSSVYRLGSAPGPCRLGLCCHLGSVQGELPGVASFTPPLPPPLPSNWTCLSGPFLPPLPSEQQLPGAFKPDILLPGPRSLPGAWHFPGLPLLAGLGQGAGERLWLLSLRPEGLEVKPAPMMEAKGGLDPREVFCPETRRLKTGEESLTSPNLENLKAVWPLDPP
Particulars: protein: recombinant; tags: N-terminal GST; dsDNA, one strand shown. In outline: as §1

Another experiment addresses T8, ETS2 (Homo sapiens, UniProt P15036 1-469).
T8 sequence: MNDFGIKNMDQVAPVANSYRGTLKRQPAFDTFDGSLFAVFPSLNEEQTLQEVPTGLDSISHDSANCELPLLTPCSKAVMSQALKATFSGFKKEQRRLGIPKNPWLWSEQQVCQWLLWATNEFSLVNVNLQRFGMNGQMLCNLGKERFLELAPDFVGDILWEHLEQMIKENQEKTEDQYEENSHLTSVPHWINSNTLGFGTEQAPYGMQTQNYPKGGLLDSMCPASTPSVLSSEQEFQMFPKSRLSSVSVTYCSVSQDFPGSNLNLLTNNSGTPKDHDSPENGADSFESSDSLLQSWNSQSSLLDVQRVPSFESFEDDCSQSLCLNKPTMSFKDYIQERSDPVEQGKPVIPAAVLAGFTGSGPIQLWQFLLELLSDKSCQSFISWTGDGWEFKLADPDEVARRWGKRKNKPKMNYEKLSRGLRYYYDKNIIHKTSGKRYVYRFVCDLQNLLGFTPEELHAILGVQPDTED
The conditions noted are these: protein: recombinant; tags: N-terminal GST; dsDNA, one strand shown. Put shortly:
as §1

A further experiment addresses T9, SPDEF (Homo sapiens, UniProt O95238 1-335).
T9 sequence: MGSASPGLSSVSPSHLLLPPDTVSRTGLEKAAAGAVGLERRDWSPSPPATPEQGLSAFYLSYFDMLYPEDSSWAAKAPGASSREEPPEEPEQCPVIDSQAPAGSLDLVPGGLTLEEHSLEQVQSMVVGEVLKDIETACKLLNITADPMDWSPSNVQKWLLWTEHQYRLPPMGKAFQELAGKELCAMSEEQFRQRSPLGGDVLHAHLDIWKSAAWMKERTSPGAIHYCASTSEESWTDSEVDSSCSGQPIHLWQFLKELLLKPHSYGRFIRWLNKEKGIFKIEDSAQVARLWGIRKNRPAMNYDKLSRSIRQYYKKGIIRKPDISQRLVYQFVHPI
Particulars: protein: recombinant; tags: N-terminal GST; dsDNA, one strand shown. Put shortly:
as §1

A further experiment concerns the target T10, ETV7 (Homo sapiens, UniProt Q9Y603 1-341).
T10 sequence: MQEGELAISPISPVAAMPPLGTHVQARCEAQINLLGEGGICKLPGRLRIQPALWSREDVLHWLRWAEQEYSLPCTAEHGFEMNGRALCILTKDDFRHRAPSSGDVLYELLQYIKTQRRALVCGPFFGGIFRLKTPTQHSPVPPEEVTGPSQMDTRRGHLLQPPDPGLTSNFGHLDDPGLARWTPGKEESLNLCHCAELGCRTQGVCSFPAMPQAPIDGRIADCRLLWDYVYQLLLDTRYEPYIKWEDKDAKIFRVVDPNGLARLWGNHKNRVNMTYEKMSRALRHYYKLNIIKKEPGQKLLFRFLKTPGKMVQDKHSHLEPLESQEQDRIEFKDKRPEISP
Particulars: protein: recombinant; tags: N-terminal GST; dsDNA, one strand shown. In outline:
as §1

For a further experiment, the target named is T11, ELF5 (Homo sapiens, UniProt Q9UKW6-2 1-255).
T11 sequence: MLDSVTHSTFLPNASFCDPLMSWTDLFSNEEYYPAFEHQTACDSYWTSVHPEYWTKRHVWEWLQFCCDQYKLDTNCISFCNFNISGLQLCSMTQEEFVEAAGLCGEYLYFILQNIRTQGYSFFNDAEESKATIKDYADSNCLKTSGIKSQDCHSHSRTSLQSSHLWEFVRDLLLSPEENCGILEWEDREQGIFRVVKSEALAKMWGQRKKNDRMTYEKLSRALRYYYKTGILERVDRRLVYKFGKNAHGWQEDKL
The conditions noted are these: protein: recombinant; tags: N-terminal GST; dsDNA, one strand shown. Put shortly: as §1

A further experiment deals with T12, ETV3 (Homo sapiens, UniProt P41162-2 1-143).
T12 sequence: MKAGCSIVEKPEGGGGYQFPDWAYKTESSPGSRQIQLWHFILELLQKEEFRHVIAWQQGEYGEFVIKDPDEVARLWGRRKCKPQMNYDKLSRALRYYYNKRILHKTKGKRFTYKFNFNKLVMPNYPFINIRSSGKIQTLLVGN
Particulars: protein: recombinant; tags: N-terminal GST; dsDNA, one strand shown. Put shortly:
as §1

A further experiment deals with ETV6 (Homo sapiens, UniProt P41212 1-452). Particulars: protein: recombinant; tags: N-terminal GST; dsDNA, one strand shown. In outline: as §1
Sequence of ETV6 (P41212 whole entry): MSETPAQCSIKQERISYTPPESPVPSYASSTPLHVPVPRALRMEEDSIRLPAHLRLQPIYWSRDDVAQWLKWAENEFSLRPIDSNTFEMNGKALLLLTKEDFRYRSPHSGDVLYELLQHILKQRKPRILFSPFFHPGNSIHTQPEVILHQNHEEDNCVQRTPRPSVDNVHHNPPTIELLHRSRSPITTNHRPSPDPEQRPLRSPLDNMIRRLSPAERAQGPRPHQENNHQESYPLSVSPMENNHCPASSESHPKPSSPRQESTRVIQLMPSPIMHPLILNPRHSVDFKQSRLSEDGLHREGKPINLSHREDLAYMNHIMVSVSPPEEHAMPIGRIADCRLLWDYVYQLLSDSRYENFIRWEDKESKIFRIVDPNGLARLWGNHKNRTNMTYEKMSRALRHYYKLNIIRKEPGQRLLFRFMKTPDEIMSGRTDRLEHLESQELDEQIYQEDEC

Sequence of ETV1 (P50549 whole entry): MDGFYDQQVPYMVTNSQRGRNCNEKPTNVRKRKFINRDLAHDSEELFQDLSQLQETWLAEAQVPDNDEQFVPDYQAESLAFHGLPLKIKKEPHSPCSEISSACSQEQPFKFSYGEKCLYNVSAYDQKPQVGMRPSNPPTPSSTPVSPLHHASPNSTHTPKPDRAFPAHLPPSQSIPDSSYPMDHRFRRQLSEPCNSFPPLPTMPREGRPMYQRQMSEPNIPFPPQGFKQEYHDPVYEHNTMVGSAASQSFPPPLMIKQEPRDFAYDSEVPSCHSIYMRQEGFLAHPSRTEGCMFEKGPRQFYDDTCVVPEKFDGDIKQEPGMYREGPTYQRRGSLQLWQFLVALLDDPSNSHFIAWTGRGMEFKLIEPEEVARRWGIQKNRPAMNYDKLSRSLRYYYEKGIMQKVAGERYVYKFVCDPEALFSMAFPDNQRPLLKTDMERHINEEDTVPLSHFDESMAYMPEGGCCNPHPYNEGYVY
Sequence of ETV5 (P41161 whole entry): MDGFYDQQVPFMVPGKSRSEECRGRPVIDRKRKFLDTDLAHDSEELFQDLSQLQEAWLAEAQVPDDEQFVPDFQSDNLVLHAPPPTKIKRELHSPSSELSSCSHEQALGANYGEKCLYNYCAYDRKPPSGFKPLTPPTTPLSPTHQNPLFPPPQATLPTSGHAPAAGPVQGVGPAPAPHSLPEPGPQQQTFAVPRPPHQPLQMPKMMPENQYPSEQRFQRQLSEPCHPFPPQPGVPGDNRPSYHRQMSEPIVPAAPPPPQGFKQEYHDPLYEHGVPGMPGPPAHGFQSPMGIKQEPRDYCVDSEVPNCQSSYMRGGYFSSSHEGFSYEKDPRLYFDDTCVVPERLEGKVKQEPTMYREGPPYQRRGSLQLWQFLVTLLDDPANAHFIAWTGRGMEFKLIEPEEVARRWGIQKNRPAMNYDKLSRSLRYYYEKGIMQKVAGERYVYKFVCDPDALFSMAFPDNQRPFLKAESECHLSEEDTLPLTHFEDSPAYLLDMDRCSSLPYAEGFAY
Sequence of ELF4 (Q99607 whole entry): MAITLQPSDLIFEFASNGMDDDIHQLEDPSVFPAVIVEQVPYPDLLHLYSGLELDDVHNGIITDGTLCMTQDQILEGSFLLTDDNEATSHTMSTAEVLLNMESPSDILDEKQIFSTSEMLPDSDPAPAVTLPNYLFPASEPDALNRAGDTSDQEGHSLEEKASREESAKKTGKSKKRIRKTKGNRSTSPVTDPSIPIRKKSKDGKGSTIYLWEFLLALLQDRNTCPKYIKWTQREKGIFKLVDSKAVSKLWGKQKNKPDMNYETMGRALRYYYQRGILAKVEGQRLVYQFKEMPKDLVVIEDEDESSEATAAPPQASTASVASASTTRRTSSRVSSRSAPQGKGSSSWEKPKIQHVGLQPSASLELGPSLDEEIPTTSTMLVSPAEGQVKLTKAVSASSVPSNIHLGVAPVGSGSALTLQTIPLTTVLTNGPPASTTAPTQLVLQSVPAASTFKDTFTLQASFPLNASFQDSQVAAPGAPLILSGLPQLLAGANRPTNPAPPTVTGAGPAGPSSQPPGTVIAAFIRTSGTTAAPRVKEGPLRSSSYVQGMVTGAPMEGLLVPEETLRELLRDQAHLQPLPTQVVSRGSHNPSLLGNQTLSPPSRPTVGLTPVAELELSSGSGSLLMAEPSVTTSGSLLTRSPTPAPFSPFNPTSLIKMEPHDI
Sequence of CRX (O43186 whole entry): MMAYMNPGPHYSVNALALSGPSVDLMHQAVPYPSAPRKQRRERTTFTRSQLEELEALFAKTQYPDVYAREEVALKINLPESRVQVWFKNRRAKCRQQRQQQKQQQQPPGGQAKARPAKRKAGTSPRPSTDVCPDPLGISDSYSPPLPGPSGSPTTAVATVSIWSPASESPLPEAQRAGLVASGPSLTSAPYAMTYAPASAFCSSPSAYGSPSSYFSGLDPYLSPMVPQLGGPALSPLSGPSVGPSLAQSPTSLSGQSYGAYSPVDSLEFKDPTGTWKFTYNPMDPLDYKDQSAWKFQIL
Sequence of HSF1 (Q00613 whole entry): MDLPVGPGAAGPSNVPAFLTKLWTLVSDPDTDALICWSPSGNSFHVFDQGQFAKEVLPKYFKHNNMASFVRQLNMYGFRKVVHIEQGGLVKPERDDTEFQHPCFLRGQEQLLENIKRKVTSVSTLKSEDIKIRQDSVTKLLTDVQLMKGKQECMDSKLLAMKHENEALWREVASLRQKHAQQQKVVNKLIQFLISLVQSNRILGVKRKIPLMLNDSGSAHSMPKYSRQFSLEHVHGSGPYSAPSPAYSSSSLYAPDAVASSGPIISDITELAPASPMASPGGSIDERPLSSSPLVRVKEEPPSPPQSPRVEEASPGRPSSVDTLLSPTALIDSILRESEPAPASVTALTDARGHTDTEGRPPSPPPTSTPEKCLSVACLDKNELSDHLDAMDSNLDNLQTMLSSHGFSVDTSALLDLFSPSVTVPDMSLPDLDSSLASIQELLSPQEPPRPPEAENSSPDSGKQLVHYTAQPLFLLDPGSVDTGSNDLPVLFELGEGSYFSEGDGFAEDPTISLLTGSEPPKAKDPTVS

For TCTCCT, the binding signal with FEV is 1.43 fold enrichment (6-mer frequency, TF over GST control); with ETV5, 1.33 fold enrichment (6-mer frequency, TF over GST control); in the experiment with HSF1, 1.55 fold enrichment (6-mer frequency, TF over GST control); in the experiment with SPIC, 1.59 fold enrichment (6-mer frequency, TF over GST control); with ELF4, 1.51 fold enrichment (6-mer frequency, TF over GST control); with ELK4, 1.38 fold enrichment (6-mer frequency, TF over GST control). The binding signal with ETV2 was 1.43 fold enrichment (6-mer frequency, TF over GST control); in the experiment with ELF3 it was 1.7 fold enrichment (6-mer frequency, TF over GST control); in the experiment with CRX it was 1.55 fold enrichment (6-mer frequency, TF over GST control); with ETV1, 1.49 fold enrichment (6-mer frequency, TF over GST control); in the experiment with ERF, 1.34 fold enrichment (6-mer frequency, TF over GST control); with ETV3L, 1.73 fold enrichment (6-mer frequency, TF over GST control). Moreover, the binding signal in the experiment with ETS2 is 1.52 fold enrichment (6-mer frequency, TF over GST control); with SPDEF, 1.32 fold enrichment (6-mer frequency, TF over GST control); in the experiment with ETV7, 1.46 fold enrichment (6-mer frequency, TF over GST control); with ELF5 it was 1.41 fold enrichment (6-mer frequency, TF over GST control); with ETV3, 1.41 fold enrichment (6-mer frequency, TF over GST control); with ETV6, 1.44 fold enrichment (6-mer frequency, TF over GST control).
